# Reference: ChEMBL document CHEMBL1961873, “Compounds: GSK PKIS; Assays: Nanosyn kinase panel” (2012)
# How the values were obtained:
# [1] = target: Sphingosine kinase 1 (Homo sapiens) (UniProt Q9NYA1); details: at 1 µM;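 note: mean SPHK1 inhibition value reported from the GSK PKIS kinase panel screen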
# [2] = target: T1, Sphingosine kinase 2 (Homo sapiens) (UniProt Q9NRA0); details: at 0.1 µM
# T1 sequence (whole entry): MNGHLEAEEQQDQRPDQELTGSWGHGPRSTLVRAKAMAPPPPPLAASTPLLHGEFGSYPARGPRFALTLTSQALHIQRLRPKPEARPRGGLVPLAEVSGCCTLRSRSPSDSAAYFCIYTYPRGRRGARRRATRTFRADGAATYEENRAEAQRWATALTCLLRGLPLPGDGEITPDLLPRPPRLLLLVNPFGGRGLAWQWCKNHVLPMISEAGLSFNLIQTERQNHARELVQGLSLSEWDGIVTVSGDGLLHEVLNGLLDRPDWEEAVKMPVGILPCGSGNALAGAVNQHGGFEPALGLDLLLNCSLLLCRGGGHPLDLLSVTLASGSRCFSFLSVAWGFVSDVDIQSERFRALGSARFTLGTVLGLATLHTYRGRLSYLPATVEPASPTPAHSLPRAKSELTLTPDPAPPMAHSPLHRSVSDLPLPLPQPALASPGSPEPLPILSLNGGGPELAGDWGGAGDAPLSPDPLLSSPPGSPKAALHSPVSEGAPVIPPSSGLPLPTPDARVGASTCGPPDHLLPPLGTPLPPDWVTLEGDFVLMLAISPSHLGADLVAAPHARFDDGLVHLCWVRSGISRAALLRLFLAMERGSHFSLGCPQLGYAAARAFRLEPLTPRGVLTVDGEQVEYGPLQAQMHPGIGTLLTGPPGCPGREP
# [3] = target: T1, Sphingosine kinase 2 (Homo sapiens); details: at 1 µM
# [4] = target: Casein kinase II subunit alpha (Homo sapiens) (UniProt P68400); details: at 0.1 µM
# Chain of Casein kinase II subunit alpha (Homo sapiens) (P68400 whole entry, looked up): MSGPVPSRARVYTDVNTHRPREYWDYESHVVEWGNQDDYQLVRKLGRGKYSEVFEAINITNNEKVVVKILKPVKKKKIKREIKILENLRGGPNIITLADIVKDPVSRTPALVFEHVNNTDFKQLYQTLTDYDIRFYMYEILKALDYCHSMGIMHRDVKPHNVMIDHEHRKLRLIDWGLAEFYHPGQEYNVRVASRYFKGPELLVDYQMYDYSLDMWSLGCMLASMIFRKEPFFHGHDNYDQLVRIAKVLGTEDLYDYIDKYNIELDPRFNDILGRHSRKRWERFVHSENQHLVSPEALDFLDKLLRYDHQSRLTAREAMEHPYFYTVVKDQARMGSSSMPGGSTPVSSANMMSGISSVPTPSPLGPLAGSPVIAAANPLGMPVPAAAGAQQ
# [5] = target: Casein kinase II subunit alpha (Homo sapiens) (UniProt P68400); details: at 1 µM
# [6] = target: T2, Inhibitor of nuclear factor kappa-B kinase subunit alpha (Homo sapiens) (UniProt O15111); details: at 0.1 µM
# T2 sequence (whole entry): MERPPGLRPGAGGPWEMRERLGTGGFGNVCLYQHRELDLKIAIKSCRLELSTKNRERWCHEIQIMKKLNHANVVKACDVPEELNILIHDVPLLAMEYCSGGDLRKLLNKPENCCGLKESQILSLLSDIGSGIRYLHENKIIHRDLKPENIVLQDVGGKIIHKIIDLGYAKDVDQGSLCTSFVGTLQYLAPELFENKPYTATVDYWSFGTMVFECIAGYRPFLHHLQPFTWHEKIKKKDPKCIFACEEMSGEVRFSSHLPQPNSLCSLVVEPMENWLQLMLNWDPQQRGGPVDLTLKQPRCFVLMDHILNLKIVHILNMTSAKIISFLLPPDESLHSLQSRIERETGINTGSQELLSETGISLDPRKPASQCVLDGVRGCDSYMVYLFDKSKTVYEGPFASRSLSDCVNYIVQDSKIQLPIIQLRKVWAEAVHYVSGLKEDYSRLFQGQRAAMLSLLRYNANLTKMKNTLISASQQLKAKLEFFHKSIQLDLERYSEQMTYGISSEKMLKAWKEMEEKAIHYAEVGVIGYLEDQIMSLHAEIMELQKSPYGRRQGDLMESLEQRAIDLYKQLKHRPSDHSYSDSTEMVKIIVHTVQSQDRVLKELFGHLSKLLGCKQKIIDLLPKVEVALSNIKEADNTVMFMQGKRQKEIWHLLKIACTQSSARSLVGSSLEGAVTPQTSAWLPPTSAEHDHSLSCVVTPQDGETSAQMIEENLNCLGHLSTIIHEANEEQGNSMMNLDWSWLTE
# [7] = target: T2, Inhibitor of nuclear factor kappa-B kinase subunit alpha (Homo sapiens); details: at 1 µM
# [8] = target: T3, Inhibitor of nuclear factor kappa-B kinase subunit beta (Homo sapiens) (UniProt O14920); details: at 0.1 µM
# T3 sequence (whole entry): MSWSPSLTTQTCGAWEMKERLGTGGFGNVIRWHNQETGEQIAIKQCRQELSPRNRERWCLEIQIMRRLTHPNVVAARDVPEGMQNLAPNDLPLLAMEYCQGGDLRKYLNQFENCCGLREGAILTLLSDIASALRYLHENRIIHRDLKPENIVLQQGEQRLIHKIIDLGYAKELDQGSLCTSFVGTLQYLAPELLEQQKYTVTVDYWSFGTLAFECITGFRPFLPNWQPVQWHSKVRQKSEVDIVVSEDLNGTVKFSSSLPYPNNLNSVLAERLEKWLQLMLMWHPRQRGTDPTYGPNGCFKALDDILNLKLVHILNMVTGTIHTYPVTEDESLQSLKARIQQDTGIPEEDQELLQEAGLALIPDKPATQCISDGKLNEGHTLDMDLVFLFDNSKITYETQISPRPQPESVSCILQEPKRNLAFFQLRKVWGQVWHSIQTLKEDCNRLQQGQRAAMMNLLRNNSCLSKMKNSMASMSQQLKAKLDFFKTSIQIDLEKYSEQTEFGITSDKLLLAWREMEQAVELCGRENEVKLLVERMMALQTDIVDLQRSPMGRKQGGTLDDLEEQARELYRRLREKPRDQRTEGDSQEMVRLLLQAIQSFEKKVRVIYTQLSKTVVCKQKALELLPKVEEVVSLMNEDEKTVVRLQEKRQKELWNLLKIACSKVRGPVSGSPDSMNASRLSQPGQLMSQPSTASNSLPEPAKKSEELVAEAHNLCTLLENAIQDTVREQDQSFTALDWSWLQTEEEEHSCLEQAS
# [9] = target: T3, Inhibitor of nuclear factor kappa-B kinase subunit beta (Homo sapiens); details: at 1 µM
# [10] = target: T4, Inhibitor of nuclear factor kappa-B kinase subunit epsilon (Homo sapiens) (UniProt Q14164); details: at 0.1 µM
# T4 sequence (whole entry): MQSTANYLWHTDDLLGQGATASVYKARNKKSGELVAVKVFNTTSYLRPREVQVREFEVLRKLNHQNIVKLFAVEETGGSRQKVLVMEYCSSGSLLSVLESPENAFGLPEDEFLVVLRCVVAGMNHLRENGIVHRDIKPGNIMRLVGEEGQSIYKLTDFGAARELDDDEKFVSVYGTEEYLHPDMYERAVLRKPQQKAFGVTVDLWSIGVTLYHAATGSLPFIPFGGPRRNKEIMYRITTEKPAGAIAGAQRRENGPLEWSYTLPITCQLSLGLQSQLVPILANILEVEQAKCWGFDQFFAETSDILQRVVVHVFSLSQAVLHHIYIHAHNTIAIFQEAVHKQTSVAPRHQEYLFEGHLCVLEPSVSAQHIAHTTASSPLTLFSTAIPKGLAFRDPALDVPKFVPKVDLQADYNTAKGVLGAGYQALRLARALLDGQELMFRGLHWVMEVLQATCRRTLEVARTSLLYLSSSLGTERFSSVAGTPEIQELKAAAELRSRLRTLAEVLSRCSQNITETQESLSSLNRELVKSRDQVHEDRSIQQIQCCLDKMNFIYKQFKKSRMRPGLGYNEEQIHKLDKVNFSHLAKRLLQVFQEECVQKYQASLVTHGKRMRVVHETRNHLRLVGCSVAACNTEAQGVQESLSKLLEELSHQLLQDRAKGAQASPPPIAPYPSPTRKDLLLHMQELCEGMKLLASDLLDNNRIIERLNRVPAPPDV
# [11] = target: T4, Inhibitor of nuclear factor kappa-B kinase subunit epsilon (Homo sapiens); details: at 1 µM
# [12] = target: T5, Serine/threonine-protein kinase Nek1 (Homo sapiens) (UniProt Q96PY6); details: at 0.1 µM
# T5 sequence (whole entry): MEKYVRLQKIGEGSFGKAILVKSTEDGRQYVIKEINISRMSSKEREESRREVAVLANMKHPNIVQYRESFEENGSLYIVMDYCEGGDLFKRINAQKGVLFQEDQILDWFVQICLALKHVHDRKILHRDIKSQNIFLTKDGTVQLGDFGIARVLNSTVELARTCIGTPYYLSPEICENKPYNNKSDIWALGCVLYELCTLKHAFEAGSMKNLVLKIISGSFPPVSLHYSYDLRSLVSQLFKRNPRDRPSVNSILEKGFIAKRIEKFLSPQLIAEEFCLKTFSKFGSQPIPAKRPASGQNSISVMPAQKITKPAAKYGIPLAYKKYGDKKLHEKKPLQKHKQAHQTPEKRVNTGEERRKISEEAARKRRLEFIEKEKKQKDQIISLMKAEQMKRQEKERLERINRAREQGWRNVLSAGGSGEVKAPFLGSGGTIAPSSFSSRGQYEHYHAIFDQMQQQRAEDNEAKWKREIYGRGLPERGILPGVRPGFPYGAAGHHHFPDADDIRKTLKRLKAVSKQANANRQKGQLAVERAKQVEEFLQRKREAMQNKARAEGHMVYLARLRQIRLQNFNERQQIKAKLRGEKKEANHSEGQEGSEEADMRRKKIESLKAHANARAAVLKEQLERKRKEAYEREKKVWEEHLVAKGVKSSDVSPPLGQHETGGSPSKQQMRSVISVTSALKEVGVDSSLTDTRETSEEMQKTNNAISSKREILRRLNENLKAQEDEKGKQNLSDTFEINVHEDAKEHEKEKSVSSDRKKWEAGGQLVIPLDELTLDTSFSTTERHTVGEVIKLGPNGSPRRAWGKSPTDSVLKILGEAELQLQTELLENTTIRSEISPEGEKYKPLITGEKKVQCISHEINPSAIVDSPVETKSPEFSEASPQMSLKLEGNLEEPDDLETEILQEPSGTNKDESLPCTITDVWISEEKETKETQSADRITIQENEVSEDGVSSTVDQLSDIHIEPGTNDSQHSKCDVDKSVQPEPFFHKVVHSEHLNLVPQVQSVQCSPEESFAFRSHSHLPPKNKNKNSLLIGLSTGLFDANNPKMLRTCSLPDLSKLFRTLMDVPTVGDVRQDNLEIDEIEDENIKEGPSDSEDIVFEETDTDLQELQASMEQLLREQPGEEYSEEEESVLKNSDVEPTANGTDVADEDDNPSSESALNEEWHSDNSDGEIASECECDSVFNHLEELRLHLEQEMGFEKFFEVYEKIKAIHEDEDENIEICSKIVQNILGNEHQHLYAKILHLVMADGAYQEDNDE
# [13] = target: T5, Serine/threonine-protein kinase Nek1 (Homo sapiens); details: at 1 µM
# [14] = target: T6, Serine/threonine-protein kinase Nek2 (Homo sapiens) (UniProt P51955); details: at 0.1 µM
# T6 sequence (whole entry): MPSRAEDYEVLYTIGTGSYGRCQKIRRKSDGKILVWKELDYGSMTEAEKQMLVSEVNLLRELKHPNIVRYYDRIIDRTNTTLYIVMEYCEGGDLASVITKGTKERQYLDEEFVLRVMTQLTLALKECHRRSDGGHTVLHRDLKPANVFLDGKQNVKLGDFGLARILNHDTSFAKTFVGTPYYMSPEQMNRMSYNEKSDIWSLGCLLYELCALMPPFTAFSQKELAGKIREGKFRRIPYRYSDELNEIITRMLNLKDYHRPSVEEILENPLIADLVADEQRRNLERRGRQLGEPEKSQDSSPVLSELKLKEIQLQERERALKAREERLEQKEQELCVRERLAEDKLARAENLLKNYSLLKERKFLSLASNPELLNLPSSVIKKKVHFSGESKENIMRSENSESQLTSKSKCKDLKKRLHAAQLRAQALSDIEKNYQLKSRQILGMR
# [15] = target: T6, Serine/threonine-protein kinase Nek2 (Homo sapiens); details: at 1 µM
# [16] = target: Serine/threonine-protein kinase Nek6 (Homo sapiens) (UniProt Q9HC98); details: at 0.1 µM
# Chain of Serine/threonine-protein kinase Nek6 (Homo sapiens) (Q9HC98 whole entry): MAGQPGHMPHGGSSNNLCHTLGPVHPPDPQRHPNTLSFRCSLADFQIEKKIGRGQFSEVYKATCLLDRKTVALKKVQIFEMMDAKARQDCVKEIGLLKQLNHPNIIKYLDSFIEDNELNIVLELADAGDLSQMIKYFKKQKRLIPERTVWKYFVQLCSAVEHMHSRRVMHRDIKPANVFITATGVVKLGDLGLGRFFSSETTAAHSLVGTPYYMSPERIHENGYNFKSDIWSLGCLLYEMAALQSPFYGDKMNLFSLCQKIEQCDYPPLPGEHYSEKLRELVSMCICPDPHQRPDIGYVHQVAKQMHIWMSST
# [17] = target: Serine/threonine-protein kinase Nek6 (Homo sapiens) (UniProt Q9HC98); details: at 1 µM
# [18] = target: Serine/threonine-protein kinase Nek7 (Homo sapiens) (UniProt Q8TDX7); details: at 0.1 µM
# Chain of Serine/threonine-protein kinase Nek7 (Homo sapiens) (Q8TDX7 whole entry, looked up): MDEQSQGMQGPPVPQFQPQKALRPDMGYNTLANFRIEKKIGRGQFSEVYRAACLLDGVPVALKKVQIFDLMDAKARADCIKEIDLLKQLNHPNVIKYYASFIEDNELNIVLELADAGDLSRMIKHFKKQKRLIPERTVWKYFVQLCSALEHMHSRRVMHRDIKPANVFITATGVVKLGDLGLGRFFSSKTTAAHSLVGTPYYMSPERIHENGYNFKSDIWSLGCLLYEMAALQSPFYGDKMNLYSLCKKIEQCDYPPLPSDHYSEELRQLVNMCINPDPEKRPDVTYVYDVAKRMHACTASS
# [19] = target: Serine/threonine-protein kinase Nek7 (Homo sapiens) (UniProt Q8TDX7); details: at 1 µM
# [20] = target: T7, Serine/threonine-protein kinase Nek9 (Homo sapiens) (UniProt Q8TD19); details: at 0.1 µM;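 note: reported value is the mean percent inhibition of NEK9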
# T7 sequence (whole entry): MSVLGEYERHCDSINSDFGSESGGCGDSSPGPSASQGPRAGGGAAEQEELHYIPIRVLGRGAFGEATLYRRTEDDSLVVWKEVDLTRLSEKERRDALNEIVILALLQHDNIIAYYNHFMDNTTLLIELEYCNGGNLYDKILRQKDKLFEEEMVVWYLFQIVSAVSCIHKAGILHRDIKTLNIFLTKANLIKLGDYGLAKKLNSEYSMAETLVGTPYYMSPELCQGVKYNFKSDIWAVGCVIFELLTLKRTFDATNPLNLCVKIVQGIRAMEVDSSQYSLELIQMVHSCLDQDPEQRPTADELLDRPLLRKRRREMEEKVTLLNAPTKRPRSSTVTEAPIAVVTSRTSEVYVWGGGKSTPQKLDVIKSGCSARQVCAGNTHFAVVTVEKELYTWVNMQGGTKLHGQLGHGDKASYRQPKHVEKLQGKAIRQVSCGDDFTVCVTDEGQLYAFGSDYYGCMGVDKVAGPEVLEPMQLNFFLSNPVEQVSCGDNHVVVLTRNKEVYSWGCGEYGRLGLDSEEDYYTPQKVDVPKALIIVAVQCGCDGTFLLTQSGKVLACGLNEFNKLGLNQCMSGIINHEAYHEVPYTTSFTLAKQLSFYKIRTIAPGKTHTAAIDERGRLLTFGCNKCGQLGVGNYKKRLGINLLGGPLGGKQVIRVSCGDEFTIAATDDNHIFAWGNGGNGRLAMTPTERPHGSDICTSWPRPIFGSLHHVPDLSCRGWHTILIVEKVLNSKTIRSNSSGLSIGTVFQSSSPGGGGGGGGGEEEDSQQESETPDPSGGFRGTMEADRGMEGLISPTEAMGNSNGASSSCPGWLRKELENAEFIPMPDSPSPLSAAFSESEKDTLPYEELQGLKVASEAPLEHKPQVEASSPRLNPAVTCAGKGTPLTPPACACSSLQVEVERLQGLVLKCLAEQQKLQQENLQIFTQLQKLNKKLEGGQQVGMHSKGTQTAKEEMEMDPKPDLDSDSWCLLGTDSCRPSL
# Chain of Sphingosine kinase 1 (Homo sapiens) (Q9NYA1 whole entry): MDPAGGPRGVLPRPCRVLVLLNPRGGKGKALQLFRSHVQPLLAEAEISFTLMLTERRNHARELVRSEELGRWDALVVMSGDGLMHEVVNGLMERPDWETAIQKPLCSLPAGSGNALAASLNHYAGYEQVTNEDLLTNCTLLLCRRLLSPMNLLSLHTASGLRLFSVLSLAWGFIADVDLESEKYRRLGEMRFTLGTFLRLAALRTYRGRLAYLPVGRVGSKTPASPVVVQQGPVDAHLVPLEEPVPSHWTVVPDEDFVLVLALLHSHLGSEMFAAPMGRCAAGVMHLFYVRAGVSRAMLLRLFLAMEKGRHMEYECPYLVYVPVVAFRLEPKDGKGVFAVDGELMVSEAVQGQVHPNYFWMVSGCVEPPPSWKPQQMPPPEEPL
smiles,measurement,setting,value
Clc1ccc(CNc2nccc(-c3cnn4ncccc34)n2)cc1,inhibition,[1],0.04%
same,inhibition,[2],-0.11%
same,inhibition,[3],-0.22%
same,inhibition,[4],2.95%
same,inhibition,[5],17.9%
same,inhibition,[6],1.91%
same,inhibition,[7],7.65%
same,inhibition,[8],1%
same,inhibition,[9],0.32%
same,inhibition,[10],0.31%
same,inhibition,[11],-0.99%
same,inhibition,[12],0.32%
same,inhibition,[13],19.8%
same,inhibition,[14],0.93%
same,inhibition,[15],0.52%
same,inhibition,[16],3.94%
same,inhibition,[17],-1.91%
same,inhibition,[18],-2.2%
same,inhibition,[19],0.48%
same,inhibition,[20],-0.09%
